The source of these data is ChEMBL document CHEMBL3988442, “University of Dundee, Small-Polar-MMV Screening Library” (2021).

In all, about 48,000 compounds went through this assay and about 13,000 (27%) showed an effect of 50% or more. This is one part of the list.

For the experiment, the system named is Wolbachia pipientis. Briefly: Anti-Wolbachia Cell-Based Screen. Format: functional. Further details: scale not given: in the data most compounds retested in dose-response had high values. The note with it: 5 µM.
Turning to `CO[C@H]1[C@@H]2CC[C@H]1CN(c1nc(C)nc3sccc13)C2`, the “Percent Effect” value is on record as 2.93%.
The figure for `C=C(C)COc1ccccc1NC(=O)N1CCOCC1CO` (stereo unspecified) is 6.942%; for `CC(C)c1nccn1C1CCCN(C(=O)c2ccc3[nH]cnc3c2)C1` (stereo unspecified) it is -5.197%.
In the case of `CCOCC1CN(C(=O)c2ccncn2)Cc2cnn(C)c21.O=C(O)C(F)(F)F` (stereo unspecified), the “Percent Effect” value was -8.665%.
The figure for `CCn1cnnc1CN(C)C(=O)C1CCC(=O)N(CC2CCCCC2)C1` (stereo unspecified) is 6.192%.
The figure for `CC(=O)N1CCOC2(CCCN(Cc3ccc(N(C)C)cc3)C2)C1` (stereo unspecified) is -2.682%.
To `CN(C)S(=O)(=O)c1ccc(CN2CCCC2c2cccs2)o1` (stereo unspecified) belongs 169.9%.
In the case of `CC(C)CC(O)C1CCN(Cc2ccc(N(C)C)nc2)CC1` (stereo unspecified), the “Percent Effect” value is given as 7.143%.
To `CCOCCCC(=O)Nc1ccc(OCc2noc(C3CC3)n2)cc1` belongs 20.67%; to `Cn1cc(CNCCc2nccs2)c(-c2cccnc2)n1`, 5.46%.
As to `CC(C)n1c(=O)c2ccccc2n(CCN2CCCCC2)c1=O`, the “Percent Effect” value is recorded as 58.61%.
Take `CC1(C)CC(N(Cc2cccnc2)Cc2cccnc2)CC(C)(C)N1.O=C(O)CC(O)(CC(=O)O)C(=O)O`: the “Percent Effect” value stood at 81.01%.
To `Cc1cccc(N2CCN(Cc3nc(CC4CC4)no3)CC2)n1` belongs -32.1%; to `COc1cccc(CCCN2CCC(N(C)S(C)(=O)=O)CC2)c1`, -2.016%.
Turning to `O=C(c1n[nH]c2ccccc12)N1CCCC1c1noc(C2CC2)n1` (stereo unspecified), the “Percent Effect” value was determined as -5.823%.
The figure for `Cc1ccc(C(C(=O)NCCN2CCC(CO)CC2)N(C)C)cc1` (stereo unspecified) is 0.4619%; for `Cc1nnc(C(C)N2CCc3[nH]c4ccccc4c3C2)o1` (stereo unspecified) it is 119.5%.
The figure for `CCc1ncc2c(n1)CN(C(=O)c1c(C)[nH]c(C(C)=O)c1C)C2` is 1.251%.
The figure for `Cn1c(=O)ccn(CC(=O)NCC2Cc3ccccc3O2)c1=O` (stereo unspecified) is 4.727%; for `COc1c(CNCC(c2cccc(F)c2)N(C)C)c(C(C)C)nn1C` (stereo unspecified) it is 10%.
For `O=C(c1ccc2c(c1)OCO2)N1CCCC(n2cccn2)C1` (stereo unspecified), the “Percent Effect” value came out at 4.266%.
The figure for `C=C(C)CN(CC)S(=O)(=O)c1c(F)cc(NC(C)=O)cc1F` is 26.08%.
The figure for `COCc1noc(-c2ccc(N(C)Cc3cn(C)nc3C)nc2)n1` is -0.7863%; for `Cc1cc(Br)oc1C(=O)N1CCCN(CC(N)=O)CC1` it is -7.615%; for `Cc1nn(CCC(=O)N2CCN(Cc3cnn(C)c3C)CC2)c(C)c1Br` it is 118.1%.
The figure for `COc1ccc(Cl)cc1NCCC(=O)NCCNc1cnccn1` is 93.92%.
`CCn1cnnc1CNC(=O)N(C)Cc1cccc(OC(F)F)c1`: the “Percent Effect” value is reported as 110.2%.
To `Cc1noc(C)c1CCC(=O)N1CCCN(Cc2cscn2)CC1` belongs -9.58%; to `COCCN(Cc1cnn(C)c1)c1nc2c(s1)c(C)nn2C`, -9.354%; to `Cc1nc(CN2CCN(c3nc4c(s3)c(C)nn4C)CC2)cs1`, 119.2%.
To `O=C(c1cccc(F)c1)N1C[C@@H](CN2CCCCC2)[C@@H](CO)C1` belongs 0.9976%; to `CN1CCN(C(=O)c2cncc(CC3CCCN(C)C3)c2)CC1` (stereo unspecified), -11.29%; to `C[C@@H]1CN(C2CCN(c3ccccc3F)CC2)C[C@]1(C)O`, -10.13%.
The figure for `CC(=O)Nc1ccc(Oc2ccc(CN3CCCC3)cc2F)cc1` is 96.27%.
In the case of `Cc1cccc(S(=O)(=O)N2C[C@H]3C[C@H](C(=O)NCC(C)C)[C@@H](C2)O3)c1`, the “Percent Effect” value was -2.145%.
The figure for `Cn1cc(CCC(=O)N2CCCN(c3ncccc3C#N)CC2)cn1` is 89.9%; for `COCCN(Cc1ccc(F)cc1Cl)C(=O)c1cnn(C)c1C` it is -5.759%.
As to `CC1CN(C)CCN1C(=O)c1ccn(-c2ccccc2)n1` (stereo unspecified), the “Percent Effect” value was 92.82%.
As to `Cc1nc2cc(=O)[nH]n2c(C)c1CNC(=O)c1cnn(C(C)(C)C)c1`, the “Percent Effect” value is -22.93%.
On to `COc1c(CNC2CCN(CC(=O)NC3CC3)CC2)c(C)nn1C`, for which the “Percent Effect” value turned out to be -12.1%.
The figure for `CC(NC(=O)C1CCN(C(C)C)CC1)c1nncn1C1CCCC1` (stereo unspecified) is -21.33%; for `CC(C)OCCC1CCCCN1S(N)(=O)=O` (stereo unspecified) it is 5.549%.
To `O=C(O)C(F)(F)F.O=C1CC2(CNCCN(C(=O)Nc3ccccc3)C2)CN1` (stereo unspecified) belongs -25.05%; to `Cc1cnn(C2CN(CC(=O)N(C)Cc3cccs3)C2)c1`, -27.07%.
The figure for `c1ccc(NCc2cn3c(n2)CN(Cc2nccs2)CC3)nc1` is 0.03801%; for `COc1cc(N2C[C@@H]3COC[C@@H](Cc4nc(C)no4)[C@@H]3C2)ncn1` it is 118.7%.
Regarding `Cc1noc(C)c1CN1CCC2(CCN(Cc3cccc(F)c3)CC2)C1.O=C(O)C(F)(F)F.O=C(O)C(F)(F)F`, the “Percent Effect” value is listed as 108.5%.
The figure for `CCCC(=O)NCC1CCCN(Cc2cc(C)c(C)o2)C1` (stereo unspecified) is -7.568%.
The figure for `CCCN1CCC(Cc2nc(CN3CCN(C)CC3)no2)CC1` is -14.74%; for `CC(CNC(=O)N1CCN(Cc2ccon2)CC1)Cc1cccs1` (stereo unspecified) it is -18.64%; for `COc1ccc(C(=O)N(C)Cc2nnc3ccccn23)c(OC)c1` it is -6.181%.
The figure for `CN(CC1CC1)C(=O)CN1CCCC1c1cnn(C)c1` (stereo unspecified) is -56.85%; for `COc1ccc(CNC(c2cccc(F)c2)c2cnn(C)c2)cc1` (stereo unspecified) it is 4.131%; for `CN(CCN1CCCC1=O)CC(c1cccs1)N1CCOCC1` (stereo unspecified) it is -4.192%.
For `COc1ccc(N2CCN(C(=O)OC(C)(C)C)C(C(=O)O)C2)cc1` (stereo unspecified), the “Percent Effect” value is recorded as 126.2%.
To `COCc1cnc2n1CCN(C(=O)c1cc3cc(Cl)ccc3o1)C2C` (stereo unspecified) belongs 1.755%; to `CCN1CCn2c(-c3cccc(F)c3)cnc2C12CCN(C(C)=O)CC2.O=C(O)C(F)(F)F`, 112.1%; to `Cc1cnn(C2CN(CC(O)Cn3cccn3)C2)c1` (stereo unspecified), -31.52%.
The figure for `CS(=O)(=O)NCC(=O)NCc1cccnc1-n1cnc2ccccc21` is 9.043%; for `CCN(CC)C(=O)C1CCC(=O)N(CCc2cccc(F)c2)C1` (stereo unspecified) it is 5.387%.
For `NC(=O)c1cnc(NCC(=O)NCc2ccco2)c(Cl)c1`, the “Percent Effect” value is recorded as -1.038%.
To `COc1ccc(CN(C)C(=O)c2nnc(CN(C)C)o2)cc1` belongs -11.59%; to `CCOCc1nc(CSc2ccncc2)n(C2CCN(C)CC2)n1`, 13.12%; to `Clc1ccccc1-c1nc(CNC2CCc3ncnn3C2)cs1` (stereo unspecified), -2.283%.
The figure for `CNc1nc2c(s1)C(=O)CN(C(=O)[C@@H](N)Cc1cccc(OC)c1)C2` is 113.9%.
The figure for `COCCNc1ncc(-c2cccc(OC)c2)c(-c2nccn2C)n1` is 73.04%.
